# Measurements as given in the supplement of paper PMC8728848.
# Shown is part of a subset that was picked to be rich in the strongest signals.
# B1: Flo1 (Saccharomyces cerevisiae), P32768 (protein)
# chain: SGATEACLPAGQRKSGMNINFYQYSLKDSSTYSNAAYMAYGYASKTKLGSVGGQTDISIDYNIPCVSSSGTFPCPQEDSYGNWGCKGMGACSNSQGIAYWSTDLFGFYTTPTNVTLEMTGYFLPPQTGSYTFKFATVDDSAILSVGGATAFNCCAQQQPPITSTNFTIDGIKPWGGSLPPNIEGTVYMYAGYYYPMKVVYSNAVSWGTLPISVTLPDGTTVSDDFEGYVYSFDDDLSQSNCTVPDPSNY
# Legend:
# Test in all cases: glycan array binding signal (z-score within array); higher = stronger binding
# Conditions in all cases: glycan notation: IUPAC condensed, linker removed
# [1] = target: Gal(b1-4)GlcNAc(b1-3)Gal(b1-4)GlcNAc(b1-3)Gal(b1-4)GlcNAc(b1-3)Gal(b1-4)GlcNAc(b1-2)[Gal(b1-4)GlcNAc(b1-3)Gal(b1-4)GlcNAc(b1-3)Gal(b1-4)GlcNAc(b1-3)Gal(b1-4)GlcNAc(b1-6)]Man(a1-6)[Gal(b1-4)GlcNAc(b1-3)Gal(b1-4)GlcNAc(b1-3)Gal(b1-4)GlcNAc(b1-3)Gal(b1-4)GlcNAc(b1-2)Man(a1-3)]Man(b1-4)GlcNAc(b1-4)[Fuc(a1-6)]GlcNAc
# Summary of the method: (§1)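 The Consortium for Functional Glycomics database supplied 3228 glycan arrays, of which those lacking an available protein sequence were dropped. The binding signal, a within-array Z-score, was averaged across arrays of the same protein sequence and across linkers. Negative scores can be read as non-binding.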
# [2] = target: Gal(b1-4)GlcNAc(b1-6)Gal(b1-4)GlcNAc
# Summary of the method: as §1
# Gal3S(b1-3)GalNAc = target: Gal3S(b1-3)GalNAc
# Summary of the method: as §1
# Gal3S(b1-4)GlcNAc6S = target: Gal3S(b1-4)GlcNAc6S
# Summary of the method: as §1
# [3] = target: Gal3S(b1-4)[Fuc(a1-3)]GlcNAc
# Summary of the method: as §1
# [4] = target: Gal3S(b1-4)[Fuc(a1-3)]GlcNAc6S
# Summary of the method: as §1
# Gal6S(b1-4)GlcNAc6S = target: Gal6S(b1-4)GlcNAc6S
# Summary of the method: as §1
# GalNAc(b1-4)Gal(b1-4)Glc = target: GalNAc(b1-4)Gal(b1-4)Glc
# Summary of the method: as §1
# GalNAc3S(b1-4)GlcNAc = target: GalNAc3S(b1-4)GlcNAc
# Summary of the method: as §1
# GalNAc4S6S(b1-4)GlcNAc = target: GalNAc4S6S(b1-4)GlcNAc
# Summary of the method: as §1
# [5] = target: GlcNAc(a1-4)Gal(b1-4)GlcNAc(b1-3)Gal(b1-4)[Fuc(a1-3)]GlcNAc(b1-3)Gal(b1-4)[Fuc(a1-3)]GlcNAc
# Summary of the method: as §1
# [6] = target: GlcNAc(a1-6)Gal(b1-4)GlcNAc
# Summary of the method: as §1
# [7] = target: GlcNAc(b1-2)Man(a1-3)[GlcNAc(b1-4)][GlcNAc(b1-2)Man(a1-6)]Man(b1-4)GlcNAc(b1-4)[Fuc(a1-6)]GlcNAc
# Summary of the method: as §1
# [8] = target: GlcNAc(b1-3)Gal(b1-4)GlcNAc(b1-3)Gal(b1-4)GlcNAc(b1-3)Gal(b1-4)GlcNAc(b1-3)Gal(b1-4)GlcNAc(b1-2)Man(a1-3)[GlcNAc(b1-3)Gal(b1-4)GlcNAc(b1-3)Gal(b1-4)GlcNAc(b1-3)Gal(b1-4)GlcNAc(b1-3)Gal(b1-4)GlcNAc(b1-2)Man(a1-6)]Man(b1-4)GlcNAc(b1-4)[Fuc(a1-6)]GlcNAc
# Summary of the method: as §1
# [9] = target: GlcNAc(b1-3)Gal(b1-4)GlcNAc(b1-6)[Gal(b1-3)]GalNAc
# Summary of the method: as §1
# [10] = target: GlcNAc(b1-3)Gal(b1-4)GlcNAc(b1-6)[GlcNAc(b1-3)]Gal(b1-4)GlcNAc
# Summary of the method: as §1
# [11] = target: GlcNAc(b1-4)[GlcNAc(b1-6)]GalNAc
# Summary of the method: as §1
# [12] = target: Man(a1-2)Man(a1-2)Man(a1-3)Man
# Summary of the method: as §1
# Man(b1-4)GlcNAc = target: Man(b1-4)GlcNAc
# Summary of the method: as §1
# [13] = target: Neu5Ac(a2-3)Gal(b1-3)GalNAc(b1-3)Gal(a1-4)Gal(b1-4)Glc
# Summary of the method: as §1
# [14] = target: Neu5Ac(a2-3)Gal(b1-3)[Fuc(a1-4)]GlcNAc(b1-3)Gal(b1-3)[Fuc(a1-4)]GlcNAc
# Summary of the method: as §1
# [15] = target: Neu5Ac(a2-3)Gal(b1-4)GlcNAc(b1-2)[Neu5Ac(a2-3)Gal(b1-4)GlcNAc(b1-4)]Man(a1-3)[GlcNAc(b1-4)][Neu5Ac(a2-3)Gal(b1-4)GlcNAc(b1-4)Man(a1-6)]Man(b1-4)GlcNAc(b1-4)GlcNAc
# Summary of the method: as §1
# [16] = target: Neu5Ac(a2-3)[GalNAc(b1-4)]Gal(b1-4)GlcNAc
# Summary of the method: as §1
# [17] = target: Neu5Ac(a2-6)Gal(b1-4)GlcNAc(b1-3)GalNAc
# Summary of the method: as §1
# [18] = target: Neu5Ac(a2-6)GlcNAc(b1-4)GlcNAc
# Summary of the method: as §1
# [19] = target: Neu5Ac(a2-8)Neu5Ac(a2-3)Gal(b1-3)GalNAc(b1-4)[Neu5Ac(a2-3)]Gal(b1-4)Glc
# Summary of the method: as §1
# [20] = target: Neu5Gc(a2-6)Gal(b1-4)GlcNAc
# Summary of the method: as §1
binder,measurement,setting,value
B1,glycan array binding signal (z-score),[1],1.44
same,glycan array binding signal (z-score),[2],-0.551
same,glycan array binding signal (z-score),Gal3S(b1-3)GalNAc,-0.392
same,glycan array binding signal (z-score),Gal3S(b1-4)GlcNAc6S,-0.289
same,glycan array binding signal (z-score),[3],-0.778
same,glycan array binding signal (z-score),[4],-0.547
same,glycan array binding signal (z-score),Gal6S(b1-4)GlcNAc6S,-0.216
same,glycan array binding signal (z-score),GalNAc(b1-4)Gal(b1-4)Glc,3.53
same,glycan array binding signal (z-score),GalNAc3S(b1-4)GlcNAc,-0.358
same,glycan array binding signal (z-score),GalNAc4S6S(b1-4)GlcNAc,3.28
same,glycan array binding signal (z-score),[5],2.23
same,glycan array binding signal (z-score),[6],-0.009
same,glycan array binding signal (z-score),[7],0.011
same,glycan array binding signal (z-score),[8],-0.202
same,glycan array binding signal (z-score),[9],-0.618
same,glycan array binding signal (z-score),[10],-2.82
same,glycan array binding signal (z-score),[11],-0.024
same,glycan array binding signal (z-score),[12],0.403
same,glycan array binding signal (z-score),Man(b1-4)GlcNAc,-0.306
same,glycan array binding signal (z-score),[13],-0.211
same,glycan array binding signal (z-score),[14],0.24
same,glycan array binding signal (z-score),[15],0.143
same,glycan array binding signal (z-score),[16],0.215
same,glycan array binding signal (z-score),[17],0.748
same,glycan array binding signal (z-score),[18],-0.394
same,glycan array binding signal (z-score),[19],1.62
same,glycan array binding signal (z-score),[20],-0.199
